14 compounds from PubChem BioAssay (NCATS) can be followed below.

Values without a mark were called inactive. Inconclusive results are not listed. The source made the active and inactive calls. Unless noted, calls follow the shape of the dose curve; as a rule, active = well fitted curve in either direction with a large enough effect (not every such curve was filed as active); inconclusive = small, poorly fitted or top-dose-only effect, or another doubt; inactive = flat fitted curve, though single readings scatter. Residues, ends and D or L forms follow the SMILES beside them.

The target of assay [1] is Lysosomal acid glucosylceramidase (Homo sapiens) (UniProt P04062). In words: Glucocerebrosidase-p2 (AID 348; in the data active = potency below about 10 µM; also: potency is read from the fitted curve at half-maximal effect). Particulars: purified GBA, blue fluorogenic substrate, 40 min. The method in brief:
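Normal human glucocerebrosidase (0.2 nM) with blue fluorogenic substrate (80 uM final) in citrate/phosphate pH 5.9 with 10mM sodium taurocholate, 0.01% tween-20; 40 min RT, NaOH/glycine stop; fluorescence Ex 365/Em 440; AC50 from a titration from 0.6 nM upwards.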

A short description of assay [2]: AP1 Signaling Pathway (AID 357). Also: % is scaled to controls: 0 for no effect and ±100 for the full control effect. Particulars: ME-180 AP-1-bla reporter, EGF-induced, beta-lactamase ratio, 5 h; at 7.69 µM (top of the series) unless noted. The method in brief: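 ME-180 cells with beta-lactamase reporter under AP-1 response element, stimulated with EC50 EGF; compounds tested in titration series, 5 h at 37 °C. CCF4 substrate added 2.5 h at room temperature; 460/530 nm emission ratio gave %activity and AC50.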

The target of assay [3] is Cytochrome P450 1A2 (Homo sapiens) (UniProt P05177). In words: p450-cyp1a2 (AID 410; calls by dose curve; also: potency is read from the fitted curve at half-maximal effect). Particulars: recombinant CYP1A2, luciferin-ME demethylation, luminescence; series mostly up to 11.4 µM. The method in brief: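 20nM CYP1A2, 100uM Luciferin-ME (=Km), 100mM KPO4; cpd 10 min RT; +NADPH regen, 60 min RT; stop/detect 20 min; luminescence. Normalized to furafylline 57 uM = full inhibition.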
Sequence of Cytochrome P450 1A2 (Homo sapiens) (P05177 whole entry, looked up): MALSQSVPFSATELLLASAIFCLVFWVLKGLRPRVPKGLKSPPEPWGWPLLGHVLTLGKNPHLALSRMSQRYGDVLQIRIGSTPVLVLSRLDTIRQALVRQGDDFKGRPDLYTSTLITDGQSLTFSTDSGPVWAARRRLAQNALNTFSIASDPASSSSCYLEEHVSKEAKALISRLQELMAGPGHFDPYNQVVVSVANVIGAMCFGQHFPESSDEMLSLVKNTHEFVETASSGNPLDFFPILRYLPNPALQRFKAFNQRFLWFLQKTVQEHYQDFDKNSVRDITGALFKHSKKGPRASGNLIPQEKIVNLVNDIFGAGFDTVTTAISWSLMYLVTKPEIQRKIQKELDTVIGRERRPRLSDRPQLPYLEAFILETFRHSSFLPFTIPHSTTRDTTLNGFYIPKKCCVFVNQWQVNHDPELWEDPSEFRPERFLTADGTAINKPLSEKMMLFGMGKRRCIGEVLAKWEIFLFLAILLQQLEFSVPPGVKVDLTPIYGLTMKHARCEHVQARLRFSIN

Assay [4] can be described thus: NFAT Signaling Pathway (AID 444).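 Also: carbachol stimulus at about its EC50 of 1 µM final; % is scaled to controls: 0 for no effect and ±100 for the full control effect.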 Particulars: Jurkat NFAT-bla M1, carbachol, beta-lactamase ratio, 5 h; at 7.69 µM (top of the series) unless noted. The procedure, abridged: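 Jurkat cells carrying an NFAT-driven β-lactamase reporter and co-transfected muscarinic M1 receptor were treated with compound plus carbachol (1 uM final, an EC50 level) for 5 h at 37 °C. CCF4 loading followed for 1 h at RT; 460/530 nm ratio gave %activity.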

Assay [5] can be described thus: Stat Signaling Pathway (AID 446).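 Also: ME-180 cervical cancer cells given 40 pM IL-6 alongside compound; SIE-controlled beta-lactamase reporter measured as 460/530 nm FRET emission ratio; % is scaled to controls: 0 for no effect and ±100 for the full control effect.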 The conditions noted are these: ME-180 (cervical carcinoma) SIE beta-lactamase reporter, IL-6 stimulated, 5 h; at 7.69 µM (top of the series) unless noted. The method in brief:
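FRET read-out (405 nm excitation, 460/530 nm emission) of a beta-lactamase reporter under a STAT-inducible element in ME-180 cervical carcinoma cells. Cells with compound receive 40 pM IL-6 for 5 h. Values are normalised to AC90 stimulation and AC90 JAK-inhibitor controls.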

For assay [6], the target named is Glucocorticoid receptor (Homo sapiens) (UniProt P04150). In words: GR-GFP Redistribution (AID 450;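 active = compounds whose dose series gives a full or clear partial fitted curve of increased nuclear translocation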; also: potency is read from the fitted curve at half-maximal effect). Particulars: U2OS GR-GFP nuclear translocation, laser cytometry, 2 h.
Sequence of Glucocorticoid receptor (Homo sapiens) (P04150 whole entry, looked up): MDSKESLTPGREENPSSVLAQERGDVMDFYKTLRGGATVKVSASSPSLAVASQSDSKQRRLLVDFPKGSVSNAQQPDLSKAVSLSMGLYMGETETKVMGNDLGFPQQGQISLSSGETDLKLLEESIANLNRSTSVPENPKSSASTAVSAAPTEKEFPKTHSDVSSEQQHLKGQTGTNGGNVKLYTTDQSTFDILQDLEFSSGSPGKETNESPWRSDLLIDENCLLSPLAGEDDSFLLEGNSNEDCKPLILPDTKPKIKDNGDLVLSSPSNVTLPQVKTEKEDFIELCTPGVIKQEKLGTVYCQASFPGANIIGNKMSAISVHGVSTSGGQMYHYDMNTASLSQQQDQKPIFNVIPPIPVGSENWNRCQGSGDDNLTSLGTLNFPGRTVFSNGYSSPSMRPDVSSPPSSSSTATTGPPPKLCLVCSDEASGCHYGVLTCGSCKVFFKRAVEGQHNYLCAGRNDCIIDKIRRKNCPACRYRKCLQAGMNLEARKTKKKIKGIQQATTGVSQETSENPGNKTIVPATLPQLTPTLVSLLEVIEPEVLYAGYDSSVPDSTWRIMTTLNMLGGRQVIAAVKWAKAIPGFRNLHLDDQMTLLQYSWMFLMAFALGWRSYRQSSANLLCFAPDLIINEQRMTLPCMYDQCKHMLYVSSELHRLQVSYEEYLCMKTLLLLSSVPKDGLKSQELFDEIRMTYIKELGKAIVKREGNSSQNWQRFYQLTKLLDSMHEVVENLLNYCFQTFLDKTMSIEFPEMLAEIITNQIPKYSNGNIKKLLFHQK
Assay [7] has the same target. In words: GR-EFC Redistribution (AID 451; calls by dose curve; also: potency is read from the fitted curve at half-maximal effect). The conditions noted are these: CHO-K1 GR-EFC translocation, beta-gal luminescence, 2 h. The method in brief:
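CHO-K1 cells stably expressing nuclear-localized β-gal enzyme acceptor and GR fused C-terminally to the enzyme donor fragment; ligand-driven nuclear translocation restores β-gal by complementation. Compounds titrated up to 46 uM final, 2 h at 37 °C; luminescence read.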

Assay [8] deals with Mitogen-activated protein kinase 10 (Mus musculus) (UniProt Q61831). In words: JNK3 AlphaScreen Assay (AID 530).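 Also: kinase came from lysate of stimulated human HepG2 cells; % is scaled to controls: 0 for no effect and ±100 for the full control effect.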 The conditions noted are these: JNK3 lysate, c-Jun phosphorylation; series mostly up to 11.4 µM. The method in brief: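 Biotinylated GST-cJun(1-79) served as substrate for JNK3 in HepG2 lysates stimulated with IL-1beta and TNF-alpha. ATP was 10 uM final, pH 7.6. Ser73 phosphorylation was quantified by AlphaScreen (680 nm excitation).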

The target in assay [9] is 3',5'-cyclic-AMP phosphodiesterase 4B (Homo sapiens) (UniProt Q07343). In words: qHTS Assay for Inhibitors of PDE-IV (AID 607; active = well fitted activation curve with a large enough effect in the main read-out, with a control signal flat, not every such curve was filed as active; also: % of control where 0% means no effect). Particulars: HEK293 ACTOne CNG channel cells, membrane potential fluorescence; series mostly up to 22.9 µM. The procedure, abridged: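 Cell-based read-out of cAMP via a modified cyclic nucleotide-gated channel and membrane potential dye (535/590 nm) in HEK293 cells expressing PDE4 endogenously. Compounds tested up to 22.9 uM final; 100 uM RO 20-1724 reference.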
Sequence of 3',5'-cyclic-AMP phosphodiesterase 4B (Homo sapiens) (Q07343 whole entry, looked up): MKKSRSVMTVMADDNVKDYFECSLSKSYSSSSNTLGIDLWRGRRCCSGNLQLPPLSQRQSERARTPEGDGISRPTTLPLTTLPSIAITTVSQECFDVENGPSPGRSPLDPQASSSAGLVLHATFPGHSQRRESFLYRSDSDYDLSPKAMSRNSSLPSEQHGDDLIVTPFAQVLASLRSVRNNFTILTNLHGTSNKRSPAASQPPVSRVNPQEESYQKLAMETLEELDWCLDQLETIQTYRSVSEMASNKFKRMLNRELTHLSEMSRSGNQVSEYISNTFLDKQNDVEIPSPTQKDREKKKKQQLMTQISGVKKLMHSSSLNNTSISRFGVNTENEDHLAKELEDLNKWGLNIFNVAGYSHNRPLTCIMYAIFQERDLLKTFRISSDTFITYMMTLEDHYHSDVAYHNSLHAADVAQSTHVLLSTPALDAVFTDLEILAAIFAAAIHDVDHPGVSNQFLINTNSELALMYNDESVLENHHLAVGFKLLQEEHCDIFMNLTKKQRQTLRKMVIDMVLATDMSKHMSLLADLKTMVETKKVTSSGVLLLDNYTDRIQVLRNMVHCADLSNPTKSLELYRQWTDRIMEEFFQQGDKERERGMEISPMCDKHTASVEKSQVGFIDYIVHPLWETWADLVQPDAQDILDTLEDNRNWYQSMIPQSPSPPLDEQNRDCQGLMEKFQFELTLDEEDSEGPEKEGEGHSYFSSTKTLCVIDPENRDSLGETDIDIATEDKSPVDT

Sequence of Lysosomal acid glucosylceramidase (Homo sapiens) (P04062 whole entry, looked up): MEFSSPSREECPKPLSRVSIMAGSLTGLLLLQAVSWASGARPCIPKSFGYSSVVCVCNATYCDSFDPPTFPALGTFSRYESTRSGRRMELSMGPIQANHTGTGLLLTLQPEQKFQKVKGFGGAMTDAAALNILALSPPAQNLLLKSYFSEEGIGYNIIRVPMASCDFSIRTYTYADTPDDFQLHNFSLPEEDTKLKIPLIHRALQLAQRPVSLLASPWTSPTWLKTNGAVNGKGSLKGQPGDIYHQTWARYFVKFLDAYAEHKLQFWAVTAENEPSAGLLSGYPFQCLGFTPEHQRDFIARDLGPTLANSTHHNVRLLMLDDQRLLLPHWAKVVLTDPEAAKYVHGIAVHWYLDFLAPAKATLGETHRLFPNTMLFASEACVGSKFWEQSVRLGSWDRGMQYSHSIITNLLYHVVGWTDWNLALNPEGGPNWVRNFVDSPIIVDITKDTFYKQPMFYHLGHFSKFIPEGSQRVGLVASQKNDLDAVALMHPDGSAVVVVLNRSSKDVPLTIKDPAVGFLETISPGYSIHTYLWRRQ

As for `O=S(=O)(O)c1cc(N=[N+]([O-])c2cc(S(=O)(=O)O)c3ccccc3c2)cc2ccccc12`, the Potency in [1] was greater than 11.4 µM; in [3] it was 1.26 µM (active); in assay [6] it was greater than 46 µM; in assay [7], greater than 9.22 µM. Besides, the values for the activity change, negative = inhibition in assay [2] and in assay [4] were 5.38% and 8.26%, respectively. The activity, negative = inhibition in assay [5] was -2.62%. The Potency result in assay [8] and in assay [9] was “inactive” each time.

As to `Nc1ncnc2c1nc(-c1ccccc1)n2[C@H]1O[C@@H](CO)[C@@H](O)[C@H]1O`, the Potency in assay [1] was greater than 11.4 µM; in assay [6], greater than 46 µM; in [7], greater than 9.22 µM. Moreover, the activity change, negative = inhibition was -9.23% in assay [2], -16.8% [at 2.29 µM] in assay [3] and 6.55% in assay [4]. The activity, negative = inhibition in assay [5] was 1.65%. The Potency entry in assay [8] and in assay [9] was “inactive” in each case.

As for `N[C@H](CO)C(=O)NCC(=O)O` (HELM PEPTIDE1{[dS].G}$$$$V2.0), the Potency in assay [1] is greater than 11.4 µM; in assay [6], greater than 46 µM; in [7], greater than 9.22 µM. Besides, the activity change, negative = inhibition is -4.49% in assay [2], 3.6% [at 2.29 µM] in assay [3] and 13.2% in assay [4]. Further, the activity, negative = inhibition in assay [5] is 13.6%. Also, the Potency result in assay [8] and in assay [9] was “inactive” in each case.

For the compound `COc1cc(NCCC(=O)O)c2ncccc2c1`, the Potency in [1] was greater than 11.4 µM; in [6], greater than 46 µM; in assay [7], greater than 9.22 µM. Besides, the activity change, negative = inhibition was 2.4% in assay [2] and 2.69% in assay [4]. In addition, the Potency result in assay [3], in assay [8] and in [9] was “inactive” throughout. In addition, the activity, negative = inhibition in assay [5] is -1.17%.

`Nc1nc2c(C(=O)NCc3cccs3)nnn2c2cccc(Cl)c12`: the Potency in assay [1] is greater than 11.4 µM; in assay [3] it was 1 µM (active); in assay [6], greater than 46 µM; in assay [7] it was greater than 9.22 µM. The activity change, negative = inhibition in assay [2] is 2.54%; in [4], -1.34%. Besides, the activity, negative = inhibition in assay [5] is -2.31%. Besides, the Potency result in [8] and in assay [9] was “inactive” in each case.

As for `O=C(O)CCNc1ccccc1C(=O)O`, the Potency in [1] was greater than 11.4 µM; in [6], greater than 46 µM; in assay [7], greater than 9.22 µM. For the same compound, the activity change, negative = inhibition in [2] was -0.595%; in assay [4] it was 4.52%. Further, the Potency entry in assay [3], in [8] and in assay [9] was “inactive” in each case. Further, in [5], the activity, negative = inhibition was 6.23%.

In the case of `CC1=CC(=O)CC(C)(C)[C@]1(O)/C=C\C(C)=C\C(=O)O`, the figures for the Potency in assay [1], in assay [6] and in assay [7] were greater than 11.4 µM, greater than 46 µM and greater than 9.22 µM, respectively. For the same compound, the values for the activity change, negative = inhibition in [2] and in assay [4] were 2.59% and -29.1%, respectively. Moreover, the Potency entry in assay [3], in assay [8] and in assay [9] was “inactive” throughout. Besides, the activity, negative = inhibition in [5] is 2.83%.

Take `CCCCN(c1ccccc1)c1ncnc2c1cnn2C`: the Potency in assay [1] is greater than 11.4 µM; in assay [3], 0.631 µM (active); in assay [6] it was greater than 46 µM; in assay [7] it was greater than 9.22 µM. Besides, the activity change, negative = inhibition in [2] was -1.19%; in assay [4], 12.1%. In addition, in assay [5], the activity, negative = inhibition was 5.06%. For the same compound, the Potency entry in assay [8] and in [9] was “inactive” in each case.

For the compound `C[C@@](N)(Cc1c[nH]c2ccccc12)C(=O)O`, the Potency in [1] was greater than 11.4 µM; in [6], greater than 46 µM; in assay [7] it was greater than 9.22 µM. For the same compound, the activity change, negative = inhibition was 13.6% in assay [2] and -4.57% in assay [4]. Also, the Potency entry in assay [3], in assay [8] and in [9] was “inactive” each time. Also, in assay [5], the activity, negative = inhibition is 10.9%.

In the case of `O=S(=O)(O)[C@@H](c1ccccc1)[C@@H](O)c1ccccc1`, the Potency in assay [1] was greater than 11.4 µM; in assay [6], greater than 46 µM; in assay [7], greater than 9.22 µM. In addition, the activity change, negative = inhibition in [2] is 1.17%; in assay [3], -13.9% [at 2.29 µM]; in assay [4] it was 8.34%. Also, the activity, negative = inhibition in [5] was 8.88%. In addition, the Potency entry in assay [8] and in assay [9] was “inactive” each time.

Turning to `CC(C)(CO[C@H]1C[C@H]2CC[C@@]1(C)C2(C)C)[N+](=O)[O-]`, the Potency in assay [1] is greater than 11.4 µM; in [6], greater than 46 µM; in [7] it was greater than 9.22 µM. Moreover, the activity change, negative = inhibition is -1.64% in assay [2] and 7.34% in assay [4]. Also, the Potency result in assay [3], in [8] and in [9] was “inactive” each time. The activity, negative = inhibition in assay [5] was -3.85%.

Turning to `Cn1ncc2c(Cl)ncnc21`, the Potency was greater than 11.4 µM in assay [1], greater than 46 µM in assay [6] and greater than 9.22 µM in assay [7]. The activity change, negative = inhibition in assay [2] was 2.44%; in [4] it was 17.9%. Besides, the Potency entry in assay [3], in assay [8] and in assay [9] was “inactive” throughout. Besides, the activity, negative = inhibition in [5] is 13.8%.

For `N[C@H]1[C@@H](C(=O)O)[C@H]2C=C[C@H]1C2`, the Potency is greater than 11.4 µM in [1], greater than 46 µM in assay [6] and greater than 9.22 µM in [7]. Further, the results for the activity change, negative = inhibition in assay [2] and in [4] were 7.53% and 24.6%, respectively. Moreover, the Potency entry in [3], in assay [8] and in assay [9] was “inactive” each time. Besides, the activity, negative = inhibition in [5] is 7.88%.

Consider `CC(=O)[C@H]([C@@H](c1ccccc1)N1CCOCC1)N1CCOCC1`, for which the Potency was greater than 11.4 µM in [1], greater than 46 µM in assay [6] and greater than 9.22 µM in assay [7]. Also, the activity change, negative = inhibition was 4% in assay [2] and 15.1% in assay [4]. The Potency result in [3], in [8] and in [9] was “inactive” in each case. Besides, the activity, negative = inhibition in assay [5] is 4.56%.
